# In the library only some 2.8% were active in any assay of this set; here they are far more common.
# MITF TRPM1 inh – inhibitors of MITF-driven TRPM1 promoter in melanoma cells; 330,000 compounds, 0.83% hits; inhibition, % at 12.5 µM; SK-MEL-5 TRPM1 promoter luciferase, 24 h;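 active = mean inhibition across replicates of 60% or more, whatever share of single replicates reaches that level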
# HIF-2a block – HIF-2a inhibition | 360,000 compounds, 0.72% hits | 786-0 RCC cells HIF-2a reporter, luciferase luminescence, overnight | AID 624352 | inhibition, % at 18.8 µM;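 active = inhibition of the luminescence signal of 40% or more relative to plate controls, in a single-dose primary screen at 18.75 µM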
# KKLEB cytotox – CF airway cell cytotoxicity counter-screen; KKLEB CF airway cells viability, ATPlite luminescence, overnight; hits give low values; cells stimulated with P. aeruginosa culture filtrate; activity change (cytotoxicity), % at 5 µM; 360,000 compounds, 0.36% hits; AID 602141;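 active = corrected activity change at or below -50% at 5 µM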
# CF NFkB inh – inhibitors of cystic fibrosis induced NF-kB. inhibition, % at 5 µM. 360,000 compounds, 0.86% hits. KKLEB NF-kB-GFP reporter, PAF-induced, GFP fluorescence overnight;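 active = at least 50% inhibition at 5 µM, scaled per plate between neutral and stimulator controls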;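 also: PAF is a Pseudomonas aeruginosa culture filtrate used as stimulus; plate controls were PAF-stimulated DMSO wells for no effect and unstimulated DMSO wells for full effect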
# Peg3 prom inh – reduces Peg3 promoter-driven luciferase expression in HeLa. HeLa PEG-Prom luciferase reporter, luminescence, overnight. inhibition, % at 20 µM. 360,000 compounds, 1.7% hits. AID 588405;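 active = inhibition of at least 50% at 20 µM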
# Shn3 inh set2 – reduces Shn3 3'UTR luciferase signal in osteoblasts; Clone20 osteoblast Shn3 3'UTR firefly luciferase, 24 h; inhibition, % at 12.5 µM; 360,000 compounds, 0.52% hits; AID 588674;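 active = mean inhibition of at least 75% with every replicate also reaching 75%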;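 also: 0% = median of neutral control wells and 100% = pilot-screen positive control compound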
# * hit, by the source's call; / = no result shown.
SMILES,MITF TRPM1 inh,HIF-2a block,KKLEB cytotox,CF NFkB inh,Peg3 prom inh,Shn3 inh set2
CCOC(=O)c1c(=O)n(O)c2ccc(OC)cc2[n+]1[O-],-1.6,1.7,2.3,-11.9,6.1,5.6
Cc1nn(Cc2c(Cl)cccc2Cl)c(C)c1NC(=O)c1cn(-c2ccccc2)nc1-c1ccccc1,87.4*,34.2,-42.0,23.1,114.5*,87.7*
O=C1C2C3C=CC(CC3)C2C(=O)N1c1ccccc1 (stereo not drawn),11.4,15.2,1.9,5.2,7.7,-20.7
O=C(CCl)N=c1sccn1Cc1cccc2ccccc12,53.0,25.5,-98.5*,91.3*,33.5,11.2
COCCNC(=O)c1cn(C)c2ccc(S(=O)(=O)N3CCCCC3)cc2c1=O,14.0,18.6,3.4,37.4,32.0,17.8
S=c1[nH]nc(-c2cc(-c3ccccc3)n[nH]2)n1/N=C/c1ccccc1,-8.2,-13.3,24.2,-25.1,1.0,-19.0
CC(C)CC(=O)Nc1ccc(C(=O)COC(=O)C2CCC2)cc1,-8.6,-3.8,9.6,-21.2,-1.2,16.8
CCOc1ccc(S(=O)(=O)N(C(=O)c2ccco2)c2cc3sc(=O)oc3c3ccccc23)cc1,8.2,6.6,-9.6,51.5*,20.0,-32.5
O=C1C(Br)=C(c2ccccc2)C(c2ccccc2)=C1c1ccccc1,80.0*,9.6,-74.1*,78.6*,104.7*,97.9*
COc1cccc(/C=N/NC(=O)CNC(=O)/C=C\c2ccccc2)c1O,55.2,-5.8,-3.0,-0.3,20.0,89.8*
CCCc1cc(C(=O)N2CCCC(C(=O)c3cc(C)c(OC)c(C)c3)C2)n(C)n1 (stereo not drawn),-2.4,15.5,-0.1,0.6,22.3,74.4
COC(=O)c1cc(=O)n(CCc2ccccc2)c(=Nc2ccc(F)cc2)s1,/,9.6,-14.0,-1.0,14.7,9.3
Cn1cc(-c2coc3c(C(=O)NCc4cccs4)cccc23)cn1,/,-70.9,-7.6,18.2,-38.4,4.0
O=[N+]([O-])c1ccc(Cl)c(S(=O)(=O)/N=C(/c2ccccc2)N2CCOCC2)c1,7.0,10.8,22.2,14.2,13.8,-4.7
Oc1c(Br)cc(Br)cc1/C=N/Nc1ccc(Cl)nn1,65.6*,17.9,-20.0,3.1,47.9,94.6*
CCOc1ccc(OCC(=O)N(CCC2=CCCCC2)c2c(N)n(Cc3ccccc3)c(=O)[nH]c2=O)cc1,76.8*,4.1,-61.5*,71.8*,82.7*,81.7
C[C@H](CO)N1C[C@H](C)[C@@H](CN(C)Cc2ccc(-c3ccccc3)cc2)Oc2c(NC(=O)Nc3ccc4c(c3)OCO4)cccc2C1=O,1.0,-46.5,-2.0,6.4,94.0*,-25.6
CCCCC[n+]1ccn(C2=C([O-])c3ccccc3C(=O)/C2=N\S(=O)(=O)c2ccccc2)c1,94.3*,6.9,0.2,0.6,20.5,7.0
CC1CCN(CCNC(=O)c2ccc3c(=O)n(Cc4ccc(Cl)cc4)c(=S)[nH]c3c2)CC1,45.2,30.3,-12.5,-5.1,94.5*,-8.3
COc1ccc(C(=O)COC(=O)CCn2nnc(-c3cccs3)n2)cc1,-3.8,3.3,-0.4,-1.5,0.5,3.5
CCOC(=O)c1c(-n2cccc2)sc2c1CCCC2=O,-2.6,23.4,4.7,0.2,51.4*,-25.5
Cn1nc(C(F)(F)F)cc1C(=O)NC1CCCCCC1,11.5,-0.8,-15.5,12.1,6.9,-2.8
Cc1nc(C(=O)Nc2ccccc2Cl)cc2c1[nH]c1ccccc12,22.2,-39.0,-20.6,27.7,85.0*,-18.1
CC1(C)CCCN(C(=O)c2ccc3c(c2NCCO)C(=O)c2ccccc2C3=O)C1,15.9,40.3*,-0.6,-1.8,23.0,2.3
Cc1cc(C)cc(NC(=O)CCc2nc3sc4c(c3c(=O)[nH]2)CCCC4)c1,6.0,4.1,-4.7,-2.3,84.3*,-43.8
O=C(Nc1cc(Cl)cc(Cl)c1)c1ccc(Cn2c(=O)[nH]c3ccsc3c2=O)cc1,/,0.3,-50.2*,54.5*,30.4,60.2
CCc1ccc2c(c1)CCCN2C(=O)c1ccccc1C(=O)O,25.9,10.1,4.6,1.3,18.2,87.6*
COc1ccc2c(c1OC)CN(C)CCc1cc3c(cc1C(O)C2)OCO3 (stereo not drawn),-0.6,6.7,-2.9,3.0,-2.8,8.3
Cc1oc2c(c1C(=O)c1ccc(Cl)cc1)C(=O)C(=O)c1ccccc1-2,1.2,93.8*,-62.2*,86.2*,107.0*,92.5*

# Screening results: PubChem, several laboratories
